Structures are written as SMILES. Results filed as inconclusive are left out. Calls of active or inactive are those of the source. The calls were made as follows, unless noted: active = hit-call score of the fitted dose curve at least 0.9, where 1 is the maximum; inconclusive = response in the unintended direction; inactive = score below 0.9.

What is called AC50 is the concentration at which the activity in the assay is half-maximal.

Sequence of Peroxisome proliferator-activated receptor gamma (Homo sapiens) (P37231 whole entry, looked up): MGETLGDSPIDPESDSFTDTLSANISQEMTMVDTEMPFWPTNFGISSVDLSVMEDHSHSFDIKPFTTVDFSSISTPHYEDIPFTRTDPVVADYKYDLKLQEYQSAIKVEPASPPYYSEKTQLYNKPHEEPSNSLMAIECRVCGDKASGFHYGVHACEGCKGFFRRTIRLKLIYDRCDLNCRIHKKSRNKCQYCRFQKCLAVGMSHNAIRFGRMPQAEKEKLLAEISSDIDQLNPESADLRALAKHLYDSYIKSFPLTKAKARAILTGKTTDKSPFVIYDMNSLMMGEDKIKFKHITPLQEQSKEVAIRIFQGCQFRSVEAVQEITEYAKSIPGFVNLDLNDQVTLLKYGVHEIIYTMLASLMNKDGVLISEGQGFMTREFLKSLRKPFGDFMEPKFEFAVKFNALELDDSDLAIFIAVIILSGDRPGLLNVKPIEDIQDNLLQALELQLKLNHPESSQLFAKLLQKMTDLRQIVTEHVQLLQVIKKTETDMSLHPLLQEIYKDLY

The target in the first test is Retinoic acid receptor RXR-alpha (Homo sapiens) (UniProt P19793). Kind of test: OT_NURR1_NURR1RXRa_0480: Odyssey Thera (OT) 8-hour HEK293T Protein Complementation Assay for Nurr1/retinoid X receptor (RXR) (AID 2283385).
Sequence of Retinoic acid receptor RXR-alpha (Homo sapiens) (P19793 whole entry, looked up): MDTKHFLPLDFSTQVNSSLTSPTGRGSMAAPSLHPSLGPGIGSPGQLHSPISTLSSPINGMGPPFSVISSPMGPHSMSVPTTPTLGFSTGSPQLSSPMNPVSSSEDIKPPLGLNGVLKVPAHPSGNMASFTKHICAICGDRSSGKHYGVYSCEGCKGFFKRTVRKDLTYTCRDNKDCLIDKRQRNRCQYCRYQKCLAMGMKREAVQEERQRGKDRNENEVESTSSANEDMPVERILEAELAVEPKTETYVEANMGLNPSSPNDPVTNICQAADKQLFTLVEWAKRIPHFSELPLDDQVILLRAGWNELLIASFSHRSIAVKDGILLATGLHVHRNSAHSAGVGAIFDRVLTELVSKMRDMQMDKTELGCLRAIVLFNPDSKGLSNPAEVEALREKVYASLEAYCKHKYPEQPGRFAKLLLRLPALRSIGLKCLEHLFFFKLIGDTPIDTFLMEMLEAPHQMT
Conditions: not given
Put shortly: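 HEK293T cells expressing Nurr1 and RXRα fused to reporter fragments (protein-fragment complementation); fluorescence measured 8 h after dosing. Gain of signal fitted relative to DMSO.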
For `CC(=O)OC(C)(C)C`, the result was inactive.
As for `Cc1cccc(O)c1`, the compound was called inactive.
On the same count and under the same terms, the result for `CCCCOCCOCCOCCO` reads “inactive”; that for `CN(C)C`, “inactive”; that for `c1ccc(OCCOc2ccccc2)cc1`, “inactive”.
Still for that read-out and setting: then `CCCCCCCCCCCCOCCOS(=O)(=O)O`, with “inactive”.

A further test shares this target. The experiment in a line: OT_NURR1_NURR1RXRa_1440: Odyssey Thera (OT) 24-hour HEK293T Protein Complementation Assay for Nurr1/retinoid X receptor (RXR) (AID 2283386).
Conditions: not given
Put shortly: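 HEK293T protein-fragment complementation of Nurr1 and RXRα fused to reporter fragments; compounds 24 h. Fluorescence gain from reconstituted reporter fitted versus DMSO.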
As to `CCCC[N+](C)(CCCC)CCCC`, the result was inactive.
On the same count and under the same terms, then `CC(C)N(c1ccccc1)C(C)C`, with “inactive”; and `[Na+]`, with “inactive”; and `C=CC(C)CCCC(C)(C)O` (centres undefined), with “inactive”.
Regarding `CCCCCCC(C)O` (centres undefined), the call was inactive.
Same read-out and setting: the result for `CN(C)C(=O)Nc1ccccc1` reads “inactive”.
Same read-out and setting: the result for `OCC=Cc1ccccc1` reads “inactive”; that for `CCCC(O)C(CC)CO` (centres undefined), “inactive”.
Still for that read-out and setting: then `Cc1cccc(C)c1`, with “inactive”; and `CCCCOCCOCCO`, with “inactive”.
`COC(=O)c1cccc(C(=O)OC)c1`: the outcome was inactive.
For `FC(F)(F)c1ccc(Cl)c(Cl)c1`, the outcome was inactive.
`CCCCCCCCCCOC(=O)c1ccccc1C(=O)OCCCCCCCC`: the compound was classed as inactive.
The same measure, in the same setting: then `CC(C)(C)C1CCC(O)CC1` (centres undefined), with “inactive”.
With `NCCN1CCNCC1`, the outcome was inactive.

A further test has as its target Peroxisome proliferator-activated receptor gamma (Homo sapiens) (UniProt P37231). Kind of test: OT_PPARg_PPARgSRC1_0480: Odyssey Thera (OT) 8-hour Protein-Complementation Assay for Peroxisome Proliferator-activated Receptor Gamma / SRC-1 Co-activator (AID 2283387).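 Also: nuclear to cytoplasmic split Venus YFP fluorescence ratio reporting PPARg SRC-1 interaction.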
Conditions: not given
The method, boiled down: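 Protein-fragment complementation in HEK293T: Venus YFP halves (residues 1-158, 159-239, mutated to IFP1/IFP2) fused to PPARg/SRC-1. 8 h exposure; N/C ratio at 488 nm; DMSO negative control.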
For `CCCC[N+](C)(CCCC)CCCC`, the result was inactive.
As to `CC(C)N(c1ccccc1)C(C)C`, the compound was called inactive.
As for `[Na+]`, the outcome was inactive.
For the compound `O=c1cc(-c2ccc(O)cc2)oc2cc(O)cc(O)c12`, the outcome was inactive.
The same measure, in the same setting: the result for `C=CC(C)CCCC(C)(C)O` (centres undefined) reads “inactive”.
In the case of `CCCCCCC(C)O` (centres undefined), the result was inactive.
With `CN(C)C(=O)Nc1ccccc1`, the outcome was inactive.
Still for that read-out and setting: the result for `Cc1cccc(O)c1` reads “inactive”; that for `CCCCCCCCCOS(=O)(=O)O`, “inactive”; that for `CCCCOCCOCCOCCO`, “inactive”.
On the same count and under the same terms, the result for `OCC=Cc1ccccc1` reads “inactive”; that for `CC(=O)N(C)C`, “inactive”; that for `CC(=O)Oc1c(C)c(C)c2c(c1C)CC[C@@](C)(CCC[C@H](C)CCC[C@H](C)CCCC(C)C)O2`, “inactive”.
The same measure, in the same setting: then `[O-]/[N+](=N\O)c1ccccc1`, with “inactive”; and `CN(C)C`, with “inactive”; and `CCCC(O)C(CC)CO` (centres undefined), with “inactive”.
For the compound `CC(CCO)CC(C)(C)C` (centres undefined), the result was inactive.
The same measure, in the same setting: then `CC(O)CNCC(C)O` (centres undefined), with “inactive”; and `Cc1cccc(C)c1`, with “inactive”.
The same measure, in the same setting: then `CCCCOCCOCCO`, with “inactive”; and `c1ccc(OCCOc2ccccc2)cc1`, with “inactive”.
The same measure, in the same setting: the result for `COC(=O)c1cccc(C(=O)OC)c1` reads “inactive”; that for `CC(C)(C)c1ccc(S)cc1`, “inactive”; that for `FC(F)(F)c1ccc(Cl)c(Cl)c1`, “inactive”.
Consider `CCCCCCCCCCOC(=O)c1ccccc1C(=O)OCCCCCCCC`, for which the call was inactive.
With `CCCO[Si](OCCC)(OCCC)OCCC`, the compound was called inactive.
For the compound `O=Cc1ccccc1O`, the compound was classed as inactive.
Turning to `CC(=O)OC(C)(C)C1CC=C(C)CC1` (centres undefined), the outcome was inactive.
Regarding `CCCCCCCCCCCCOCCOS(=O)(=O)O`, the result was inactive.
`c1coc(CNc2ncnc3nc[nH]c23)c1`: the outcome was inactive.
Consider `CN1CCc2cccc3c2[C@H]1Cc1ccc(O)c(O)c1-3`, for which the result was inactive.

The next test has the same target. The experiment in a line: OT_PPARg_PPARgSRC1_1440: Odyssey Thera (OT) 24-hour Protein-Complementation Assay for Peroxisome Proliferator-activated Receptor Gamma/ SRC-1 Co-activator (AID 2283388).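 Also: nuclear to cytoplasmic ratio of reconstituted Venus YFP fluorescence in fixed imaged cells.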
Conditions: not given
Put shortly:
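Protein-fragment complementation between PPARg and coactivator SRC-1 was measured by fluorescence imaging in transiently transfected HEK293T cells after 24 h treatment. Signal was quantified as N/C ratio in the 488 nm channel, with DMSO as negative control.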
`CCCC[N+](C)(CCCC)CCCC`: the compound was classed as inactive.
On the same count and under the same terms, then `CC(C)N(c1ccccc1)C(C)C`, with “inactive”; and `[Na+]`, with “inactive”.
As to `O=c1cc(-c2ccc(O)cc2)oc2cc(O)cc(O)c12`, the compound was classed as inactive.
As to `C=CC(C)CCCC(C)(C)O` (centres undefined), the compound was classed as inactive.
Same read-out and setting: the result for `CC(=O)OC(C)(C)C` reads “inactive”; that for `CCCCCCC(C)O` (centres undefined), “inactive”.
The same measure, in the same setting: then `CN(C)C(=O)Nc1ccccc1`, with “inactive”; and `Cc1cccc(O)c1`, with “inactive”.
Still for that read-out and setting: then `CCCCCCCCCOS(=O)(=O)O`, with “inactive”; and `CCCCOCCOCCOCCO`, with “inactive”; and `OCC=Cc1ccccc1`, with “inactive”.
For the compound `CC(=O)N(C)C`, the compound was called inactive.
For the compound `CC(=O)Oc1c(C)c(C)c2c(c1C)CC[C@@](C)(CCC[C@H](C)CCC[C@H](C)CCCC(C)C)O2`, the result was inactive.
Consider `[O-]/[N+](=N\O)c1ccccc1`, for which the result was inactive.
On the same count and under the same terms, the result for `CN(C)C` reads “inactive”; that for `CCCC(O)C(CC)CO` (centres undefined), “inactive”; that for `CC(CCO)CC(C)(C)C` (centres undefined), “inactive”.
In the case of `CC(O)CNCC(C)O` (centres undefined), the outcome was inactive.
As for `Cc1cccc(C)c1`, the compound was classed as inactive.
`CCCCOCCOCCO`: the compound was called inactive.
Still for that read-out and setting: the result for `c1ccc(OCCOc2ccccc2)cc1` reads “inactive”.
With `COC(=O)c1cccc(C(=O)OC)c1`, the result was inactive.
On to `CC(C)(C)c1ccc(S)cc1`, for which the outcome was inactive.
Consider `FC(F)(F)c1ccc(Cl)c(Cl)c1`, for which the outcome was inactive.
For the compound `CCCCCCCCCCOC(=O)c1ccccc1C(=O)OCCCCCCCC`, the call was inactive.
With `CCCO[Si](OCCC)(OCCC)OCCC`, the compound was called inactive.
For `O=Cc1ccccc1O`, the compound was classed as inactive.
Same read-out and setting: then `CC(=O)OC(C)(C)C1CC=C(C)CC1` (centres undefined), with “inactive”; and `NCCN1CCNCC1`, with “inactive”.
For the compound `CCCCCCCCCCCCOCCOS(=O)(=O)O`, the compound was classed as inactive.
Still for that read-out and setting: the result for `c1coc(CNc2ncnc3nc[nH]c23)c1` reads “inactive”.
For `CN1CCc2cccc3c2[C@H]1Cc1ccc(O)c(O)c1-3`, the call was inactive.

Read-out in another test: not listed separately
The experiment in a line: CEETOX_H295R_11DCORT: CeeTox H295R High-throughput Steroidogenesis Assay for 11-Deoxycortisol (11DCORT) (AID 2283432; active = hit-call score of the fitted dose curve at least 0.9, where 1 is the maximum; inactive = score below 0.9;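 as to AC50: human adrenal H295R cells prestimulated with 10 µM forskolin for 48 h; 11-deoxycortisol secreted into the medium measured by LC-MS/MS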). The note with it: actives raise or lower the signal. Put shortly: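 Adrenal carcinoma line H295R, run per OECD 456 with minor changes, was forskolin-stimulated (10 uM, 48 h) before a 48 h chemical exposure at 0.1% DMSO. Secreted 11-deoxycortisol was quantified by HPLC-MS/MS.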
With `O=c1cc(-c2ccc(O)cc2)oc2cc(O)cc(O)c12`, the AC50 is 8.73 µM (active).
Take `CC=CC(=O)C1=C(C)C=CCC1(C)C`: the outcome was inactive.
The same measure, in the same setting: then `OCCCO`, with “inactive”; and `c1ccc(OCCOc2ccccc2)cc1`, with “inactive”; and `O=C(OCc1ccccc1)c1ccccc1O`, with “inactive”.
Same read-out and setting: then `CC(=N[Si](C)(C)C)O[Si](C)(C)C`, with “inactive”; and `c1coc(CNc2ncnc3nc[nH]c23)c1`, with “inactive”.

Read-out in a further test: not listed separately
The experiment in a line: CEETOX_H295R_OHPREG: CeeTox H295R High-throughput Steroidogenesis Assay for OH-Pregnenolone (OHPREG) (AID 2283434; active = hit-call score of the fitted dose curve at least 0.9, where 1 is the maximum; inactive = score below 0.9). The note with it: actives raise or lower the signal. Put shortly: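 H295R cells pre-stimulated 48 h with 10 uM forskolin, then exposed 48 h to chemical in 0.1% DMSO. 17alpha-hydroxypregnenolone in medium quantified by MTBE extraction and HPLC-MS/MS; bidirectional fit versus DMSO, viability checked by MTT.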
`CC=CC(=O)C1=C(C)C=CCC1(C)C`: the outcome was inactive.
On the same count and under the same terms, then `OCC=Cc1ccccc1`, with “inactive”; and `OCCCO`, with “inactive”; and `c1ccc(OCCOc2ccccc2)cc1`, with “inactive”.
The same measure, in the same setting: then `O=C(OCc1ccccc1)c1ccccc1O`, with “inactive”; and `CC(=N[Si](C)(C)C)O[Si](C)(C)C`, with “inactive”; and `c1coc(CNc2ncnc3nc[nH]c23)c1`, with “inactive”.

The record behind these values is PubChem BioAssay (EPA / NIEHS).
